The values that follow come from the supplement of paper PMC10338343.

± gives the standard deviation.

This assay relates to EfPiwi piRISC loaded with piRNA #1 (26 nt). Kind of assay: pre-steady-state target cleavage rate (min^-1); auxiliary factor: 500 nM Ephydatia muelleri Gtsf1; guide: piRNA #1 5'p-UGAGGUAGUAGGUUGUAUAGUAUCCA; MIWI and MILI are mouse PIWI proteins and EfPiwi is from a freshwater sponge; tags in brackets are library labels; higher = faster piRNA-guided slicing of the target. The gist of the method:
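Reactions were run for 0–8 or 0–960 min at 33 °C in HEPES–potassium acetate buffer, combining 1 nM active affinity-purified piRISC with one synthetic guide, […] transcribed, DNA-blocked target RNA library and, in some cases, 500 nM GTSF1 partner protein. Sequencing of uncleaved targets followed, with normalisation to depth and to weakly complementary targets. Three trials were pooled, k3 was capped at 0.0001 min^-1, and the pre-steady-state cleavage rate was taken from a burst-and-steady-state fit.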
Take GGAGAGGUUACUAAACAACCUACUACCUCA: the “pre-steady-state target cleavage rate” value amounted to 0.00353 ± 0.0034. In the case of GGAGACCUAACUAUACAACGAACUACCUCA, the “pre-steady-state target cleavage rate” value was under 0.0001. For GGAGACCUUACUAUACAACCUACUGCCUCA the value was 0.00661 ± 0.0029; for GGAGUGGAUACAAUACUACCUACUACCUCA, 0.00316 ± 0.0019. With GGAGACGAAACUAUACAACCAACUACCUCA, the “pre-steady-state target cleavage rate” value is 0.0068 ± 0.0036.

As for GGAGAGGAUACUAUACAACCUAGUACCACA, the “pre-steady-state target cleavage rate” value turned out to be 0.00381 ± 0.0016.

As to “GGAGACGAUACUAUACAACCUACUUGGAGA [g7:g24:cont:t1A]”, the “pre-steady-state target cleavage rate” value stood at 0.00429 ± 0.0022. For GGAGACCUUACUAUACAACCUAGUACCACA the value was 0.00255 ± 0.0023; for GGAGACCUAUGAUAUCAACCUACAUGCUCA, under 0.0001. As for GGAGACCUAACUAUACCAACCUACUACCUCA, the “pre-steady-state target cleavage rate” value was 0.00536 ± 0.0036. The figure for GGAGACCUAUCUAUACCAACCUACUACCUCA is 0.00573 ± 0.0036. For GGAGAGGAUACUAUACAGACCUACUACCUCA the value was 0.00626 ± 0.0046.

Turning to GGAGACCAUACUAUACAACCUAACUACCUCA, the “pre-steady-state target cleavage rate” value is 0.00707 ± 0.0033. The figure for GGAGUGGAUACUAUACAACCUACAAGCUCA is 0.00192 ± 0.0017; for GGAGAGGAAACUAUACAACCUACUUCCUCA it is 0.00302 ± 0.0017. For GGAGACCUUACUAUACAACCUACUUCCUCA the value was 0.0038 ± 0.0028; for GGAGAGGAUACUAUACAACCUACAACGUCA, 0.00371 ± 0.0017; for GGAGUGGAUACUAUACAACGUACUUCCUCA, 0.00364 ± 0.0017.

Turning to GGAGAGGUUACAAUACAACCUACUACCUCA, the “pre-steady-state target cleavage rate” value was 0.00504 ± 0.0035. For GGAGACGAGACUAUACAACCUACUACCUCA the value was 0.0942 ± 0.032; for GGAGACCAUACUAUACUAACCUACUACCUCA, 0.0042 ± 0.0031; for GGAGAGGAUACUAUACAACCUACAUCCUCA, 0.00358 ± 0.0016. The figure for GGAGACGAUACUAUACACACCUACUACCUCA is 0.0061 ± 0.0026; for GGAGACCUAUGAUAUCAACCUACUUCCACA it is under 0.0001; for GGAGACCAUACUAUACAACCUUACUACCUCA it is 0.00561 ± 0.0036. For GGAGACCUUACUAUACAACCUUCUACCUGA the value was 0.00341 ± 0.0028; for GGAGACCUAACUAUACAACCAACUACCUCA, 0.00331 ± 0.0023; for GGAGACCUAUGUAUACAACCAAGUACCUCA, under 0.0001. Regarding GGAGACCUAACUAUACAAACCUACUACCUCA, the “pre-steady-state target cleavage rate” value came out at 0.00462 ± 0.0028. For GGAGUGGAUACUAUACAACCUACUUCCUGA the value was 0.00267 ± 0.0023; for GGAGUGGAUACUAUACAACUCUACUACCUCA, 0.00493 ± 0.003.

As to GGAGAGGAUACUAUAUAACCUACUACCUCA, the “pre-steady-state target cleavage rate” value came out at 0.109 ± 0.041. Regarding GGAGUGGAUACUAUACAAGCCUACUACCUCA, the “pre-steady-state target cleavage rate” value came to 0.0104 ± 0.0053. For GGAGACCAUAGAAUACAACCUACUACCUCA the value was 0.00684 ± 0.0033; for GGAGAGGAUACUAUACAACCAAGUACCUCA, 0.00282 ± 0.002. The figure for GGAGUGGAUACUAUACAACCUGACUACCUCA is 0.00415 ± 0.002.

As for GGAGACCAUAUUAUACAACCUACUACCUCA, the “pre-steady-state target cleavage rate” value came to 0.116 ± 0.036. Take GGAGUGGAAACUAUACAACCAACUACCUCA: the “pre-steady-state target cleavage rate” value was found to be 0.0049 ± 0.0032.

For GGAGACGAUACUAUACAACCUACUCCUCA, the “pre-steady-state target cleavage rate” value turned out to be 0.0048 ± 0.0022. For the sequence GGAGUAGAUACUAUACAACCUACUACCUCA, the “pre-steady-state target cleavage rate” value came to 0.158 ± 0.057.
